This is an account of results in PubChem BioAssay (EPA / NIEHS).

Broadly, the AC50 is the midpoint of the concentration-response curve, whichever way the signal moves.

Records with an inconclusive call do not appear. Calls of active or inactive are those of the source. The calls were made as follows, unless noted: active = hit-call score of the fitted dose curve at least 0.9, where 1 is the maximum; inconclusive = response in the unintended direction; inactive = score below 0.9.

Experiment [1] is described as follows: CCTE_Harrill_HTTr_Viability_DMEM_6hr: (Pilot) CCTE's 6-hour Cell Viability Assessment for the High-Throughput Transcriptomics (HTTr) Platform, in MCF-7 cells cultured in DMEM + 10% fetal bovine serum, Harrill Lab (AID 2283973; active = hit-call score of the fitted dose curve at least 0.9, where 1 is the maximum; inactive = score below 0.9). A digest of the protocol:
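MCF-7 cells in DMEM + 10% FBS, eight-point dilution series, 6 h exposure. Membrane integrity by propidium iodide exclusion with high-content imaging; bidirectional fit versus DMSO.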

Experiment [2] in a line: CCTE_Harrill_HTTr_Viability_DMEM_12hr: (Pilot) CCTE's 12-hour Cell Viability Assessment for the High-Throughput Transcriptomics (HTTr) Platform, in MCF-7 cells cultured in DMEM + 10% fetal bovine serum, Harrill Lab (AID 2283974; active = hit-call score of the fitted dose curve at least 0.9, where 1 is the maximum; inactive = score below 0.9). The method in brief:
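MCF-7 cells in DMEM + 10% FBS exposed 12 h to an eight-point dilution series; membrane integrity scored by propidium iodide exclusion with high-content imaging, bidirectional fitting versus DMSO.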

Experiment [3] is described as follows: CCTE_Harrill_HTTr_Viability_DMEM_24hr: (Pilot) CCTE's 24-hour Cell Viability Assessment for the High-Throughput Transcriptomics (HTTr) Platform, in MCF-7 cells cultured in DMEM + 10% fetal bovine serum, Harrill Lab (AID 2283975; active = hit-call score of the fitted dose curve at least 0.9, where 1 is the maximum; inactive = score below 0.9). A digest of the protocol: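 MCF-7 cells in DMEM with 10% FBS exposed for 24 hours to an eight-point dilution series. Membrane integrity by propidium iodide exclusion with high content imaging; bidirectional fit against DMSO.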

Experiment [4] in a line: CCTE_Harrill_HTTr_Viability_PRF_DMEM_6hr: (Pilot) CCTE's 6-hour Cell Viability Assessment for the High-Throughput Transcriptomics (HTTr) Platform, in MCF-7 cells cultured phenol red-free DMEM + 10% charcoal-stripped fetal bovine serum, Harrill Lab (AID 2283976; active = hit-call score of the fitted dose curve at least 0.9, where 1 is the maximum; inactive = score below 0.9). A digest of the protocol: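 MCF-7 cells in phenol red-free DMEM with 10% charcoal-stripped FBS exposed 6 hours to an eight-point dilution series. Propidium iodide exclusion imaged; curves fitted bidirectionally against DMSO.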

Experiment [5] is described as follows: CCTE_Harrill_HTTr_Viability_PRF_DMEM_12hr: (Pilot) CCTE's 12-hour Cell Viability Assessment for the High-Throughput Transcriptomics (HTTr) Platform, in MCF-7 cells cultured in phenol red-free DMEM + 10% charcoal-stripped fetal bovine serum, Harrill Lab (AID 2283977; active = hit-call score of the fitted dose curve at least 0.9, where 1 is the maximum; inactive = score below 0.9). The method in brief: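 MCF-7 cells in phenol red-free DMEM with 10% charcoal-stripped FBS exposed 12 hours to an eight-point dilution series. Viability assessed by high-content imaging of propidium iodide exclusion; bidirectional fit versus DMSO.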

Experiment [6] in a line: CCTE_Harrill_HTTr_Viability_PRF_DMEM_24hr: (Pilot) CCTE's 24-hour Cell Viability Assessment for the High-Throughput Transcriptomics (HTTr) Platform, in MCF-7 cells cultured in phenol red-free DMEM + 10% charcoal-stripped fetal bovine serum, Harrill Lab (AID 2283980; active = hit-call score of the fitted dose curve at least 0.9, where 1 is the maximum; inactive = score below 0.9). The method in brief: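 MCF-7 cells in phenol red-free DMEM with 10% charcoal-stripped FBS, eight-point dilution series, 24 h exposure. Membrane integrity by propidium iodide exclusion with high content imaging; bidirectional fit vs DMSO.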

Experiment [7] can be described thus: CCTE_Harrill_HTTr_Apoptosis_DMEM_6hr: (Pilot) CCTE's 6-hour Apoptosis Assessment for the High-Throughput Transcriptomics (HTTr) Platform, in MCF-7 cells cultured in DMEM + 10% fetal bovine serum, Harrill Lab (AID 2283981; active = hit-call score of the fitted dose curve at least 0.9, where 1 is the maximum; inactive = score below 0.9). A digest of the protocol:
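Caspase-3/7 activation read by high content imaging with CellEvent Caspase 3/7 Green in MCF-7 cells (DMEM + 10% FBS), 6 h after dosing; eight-point dilution series. Bidirectional fitting relative to DMSO baseline.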

Experiment [8] can be described thus: CCTE_Harrill_HTTr_Apoptosis_DMEM_12hr: (Pilot) CCTE's 12-hour Apoptosis Assessment for the High-Throughput Transcriptomics (HTTr) Platform, in MCF-7 cells cultured in DMEM + 10% fetal bovine serum, Harrill Lab (AID 2283982; active = hit-call score of the fitted dose curve at least 0.9, where 1 is the maximum; inactive = score below 0.9). A digest of the protocol: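 MCF-7 cells in DMEM + 10% FBS, exposed 12 h to an eight-point dilution series; caspase-3/7 activation imaged with CellEvent Green. Bidirectional fit versus DMSO.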

A short description of experiment [9]: CCTE_Harrill_HTTr_Apoptosis_DMEM_24hr: (Pilot) CCTE's 24-hour Apoptosis Assessment for the High-Throughput Transcriptomics (HTTr) Platform, in MCF-7 cells cultured in DMEM + 10% fetal bovine serum, Harrill Lab (AID 2283983; active = hit-call score of the fitted dose curve at least 0.9, where 1 is the maximum; inactive = score below 0.9). The method in brief: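 MCF-7 cells in DMEM + 10% FBS, eight-point dilution series, 24 h exposure. Caspase-3/7 activation imaged by high-content imaging with CellEvent Caspase 3/7 Green. Bidirectional curve fitting against DMSO baseline.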

Experiment [10] is described as follows: CCTE_Harrill_HTTr_Apoptosis_PRF_DMEM_6hr: (Pilot) CCTE's 6-hour Apoptosis Assessment for the High-Throughput Transcriptomics (HTTr) Platform, in MCF-7 cells cultured phenol red-free DMEM + 10% charcoal-stripped fetal bovine serum, Harrill Lab (AID 2283984; active = hit-call score of the fitted dose curve at least 0.9, where 1 is the maximum; inactive = score below 0.9). The method in brief:
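MCF-7 cells in phenol red-free DMEM + 10% charcoal-stripped FBS, eight-point dilution series, 6 h exposure. Caspase-3/7 activation imaged by high-content imaging with CellEvent Caspase 3/7 Green; bidirectional fit versus DMSO baseline.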

Experiment [11] is described as follows: CCTE_Harrill_HTTr_Apoptosis_PRF_DMEM_24hr: (Pilot) CCTE's 24-hour Apoptosis Assessment for the High-Throughput Transcriptomics (HTTr) Platform, in MCF-7 cells cultured in phenol red-free DMEM + 10% charcoal-stripped fetal bovine serum, Harrill Lab (AID 2283986; active = hit-call score of the fitted dose curve at least 0.9, where 1 is the maximum; inactive = score below 0.9). A digest of the protocol:
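MCF-7 cells in phenol red-free DMEM with 10% charcoal-stripped FBS, exposed 24 h across an eight-point dilution series. Caspase-3/7 activation imaged with CellEvent Green by high content imaging; bidirectional fitting against DMSO.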

Another experiment has as its system DIO1 (gene 1733). Put plainly: CCTE_GLTED_hDIO1: CCTE's human Deiodinase 1 (DIO1) Inhibition Assay, Great Lakes Toxicology and Ecology Division (GLTED) Lab (AID 2283987).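 Also: isolated human DIO1 enzyme in a cell-free setup rather than cells; enzyme activity read as free iodide liberated from substrate via Sandell-Kolthoff colorimetry.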 A digest of the protocol: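 Steps: human DIO1 enzyme plus test chemical, 3 h incubation; free iodide then quantified in a second Sandell-Kolthoff step by absorbance. DMSO served as negative control and baseline.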

In experiment [12] the target is Nucleoli Translocation, AR (gene 367) (UniProt P10275). Put plainly: UPITT_HCI_U2OS_AR_TIF2_Nucleoli_Agonist: University of Pittsburgh U2OS Androgen Receptor-Transcriptional Intermediary Factor 2 (AR-TIF2) Agonism High Content Imaging Assay for Nucleoli Translocation (AID 2283998). The method in brief: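 RFP-AR / GFP-TIF2 cells; cpds diluted in serum-free medium; single-point screen 20 uM final (0.2% DMSO), actives confirmed in triplicate; conc-response 0.195–50 uM final (0.5% DMSO). Readout: nucleolar red fluorescence, positive direction vs DMSO.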

Experiment [13] concerns the target Ratio of Nucleoli Translocation and Cytoplasm, AR (gene 367) (UniProt P10275). Put plainly: UPITT_HCI_U2OS_AR_TIF2_Nucleoli_Cytoplasm_Ratio_Antagonist: University of Pittsburgh U2OS Androgen Receptor-Transcriptional Intermediary Factor 2 (AR-TIF2) Antagonism High Content Imaging Assay for Ratio of Nucleoli Translocation and Cytoplasm (AID 2283999).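 Also: antagonists lower the DHT-driven ratio of nucleolar to cytoplasmic red signal.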 A digest of the protocol: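 U2OS cells co-expressing RFP-tagged human AR and GFP-tagged TIF2, antagonist mode with DHT as baseline. Nucleolar-to-cytoplasmic red fluorescence ratio imaged by high-content microscopy; final compound 20 uM (0.2% DMSO) primary, 0.195–50 uM (0.5% DMSO) concentration-response.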

For experiment [14] the target is unchanged. Put plainly: UPITT_HCI_U2OS_AR_TIF2_Nucleoli_Cytoplasm_Ratio_Agonist: University of Pittsburgh U2OS Androgen Receptor-Transcriptional Intermediary Factor 2 (AR-TIF2) Agonism High Content Imaging Assay for Ratio of Nucleoli Translocation and Cytoplasm (AID 2284000).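 Also: hits raise the red nucleolar to cytoplasm ratio above vehicle.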 A digest of the protocol: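 U2OS cells expressing RFP-tagged human AR and GFP-tagged TIF2 were imaged by high-content fluorescence microscopy. The endpoint is the ratio of nucleolar to cytoplasmic red fluorescence, fitted for gain of signal relative to DMSO. Concentration-response spanned 0.195 to 50 uM final (0.5% DMSO).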

Experiment [15] addresses Retinoic acid receptor RXR-alpha (Homo sapiens) (UniProt P19793). Put plainly: TOX21_TR_RXR_BLA_Agonist_Followup_ratio: Tox21 Thyroid Hormone Receptor beta Retinoid X Receptor alpha (RXRa) Agonism Beta-lactamase (BLA) Follow-Up Assay, Ratio (AID 2283968). The method in brief: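 RXRa-UAS-bla HEK293T cells, 5 h attachment at 37C/5% CO2, then 11 concentrations in triplicate for 16 h; 9-cis retinoic acid positive control. FRET-B/GCCF4-AM substrate 2 h at room temperature; 460:530 nm ratio, fitted for gain versus DMSO.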

Experiment [16] in a line: TOX21_TR_RXR_BLA_Agonist_Followup_viability: Viability Assessment in the Tox21 Thyroid Hormone Receptor beta Retinoid X Receptor alpha (RXRa) Agonism Beta-lactamase (BLA) Follow-Up Assay (AID 2283970). A digest of the protocol:
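RXRa-UAS-bla HEK293T cells, 2,500/well in phenol red-free DMEM with 2% charcoal-stripped FBS, dosed for 16 h at 37C. Viability measured by CellTiter-Glo ATP luminescence; fitted bidirectionally against DMSO baseline, loss of signal indicating cytotoxicity.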

Experiment [17] in a line: CCTE_Simmons_MITO_basal_resp_rate: CCTE's HepG2 Seahorse XF Respirometric Screening Assay at Basal Respiratory State, Simmons Lab (AID 2284001; active = hit-call score of the fitted dose curve at least 0.9, where 1 is the maximum; inactive = score below 0.9). The settings on record: actives raise or lower the signal. The method in brief: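 HepG2 cells were given test chemicals at 7 concentrations, 125 nM to 100 uM final, and oxygen consumption rate was read every 6 min (3 min mix, 3 min measure) over 72 min. Basal-phase OCR was fitted bidirectionally against DMSO.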

Sequence of Ratio of Nucleoli Translocation and Cytoplasm, AR (gene 367) (P10275 whole entry, looked up): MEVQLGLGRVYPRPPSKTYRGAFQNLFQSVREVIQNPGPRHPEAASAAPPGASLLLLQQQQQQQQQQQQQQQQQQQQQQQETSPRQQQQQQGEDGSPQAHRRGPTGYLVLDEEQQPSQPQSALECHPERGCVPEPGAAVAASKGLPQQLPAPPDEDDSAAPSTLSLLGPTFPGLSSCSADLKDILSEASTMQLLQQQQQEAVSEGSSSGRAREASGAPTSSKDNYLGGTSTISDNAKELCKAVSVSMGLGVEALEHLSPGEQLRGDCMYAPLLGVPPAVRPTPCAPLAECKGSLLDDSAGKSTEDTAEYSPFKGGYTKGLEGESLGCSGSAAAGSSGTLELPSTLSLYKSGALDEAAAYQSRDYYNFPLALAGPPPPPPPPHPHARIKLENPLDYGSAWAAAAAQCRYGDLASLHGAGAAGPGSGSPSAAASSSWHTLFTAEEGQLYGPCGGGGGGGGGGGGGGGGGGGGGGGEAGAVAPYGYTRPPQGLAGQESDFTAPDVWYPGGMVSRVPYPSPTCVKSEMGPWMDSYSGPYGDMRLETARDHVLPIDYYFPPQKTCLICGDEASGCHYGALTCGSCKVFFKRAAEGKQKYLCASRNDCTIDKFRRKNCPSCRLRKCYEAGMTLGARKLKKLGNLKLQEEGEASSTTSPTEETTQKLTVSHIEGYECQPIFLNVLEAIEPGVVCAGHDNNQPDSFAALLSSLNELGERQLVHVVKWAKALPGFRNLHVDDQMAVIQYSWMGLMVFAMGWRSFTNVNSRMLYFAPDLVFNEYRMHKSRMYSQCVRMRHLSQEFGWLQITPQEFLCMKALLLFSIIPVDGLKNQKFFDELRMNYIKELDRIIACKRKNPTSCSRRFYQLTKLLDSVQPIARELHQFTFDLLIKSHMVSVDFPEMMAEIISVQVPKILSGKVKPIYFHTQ
Sequence of Nucleoli Translocation, AR (gene 367) (P10275 whole entry, looked up): as above
Sequence of Retinoic acid receptor RXR-alpha (Homo sapiens) (P19793 whole entry, looked up): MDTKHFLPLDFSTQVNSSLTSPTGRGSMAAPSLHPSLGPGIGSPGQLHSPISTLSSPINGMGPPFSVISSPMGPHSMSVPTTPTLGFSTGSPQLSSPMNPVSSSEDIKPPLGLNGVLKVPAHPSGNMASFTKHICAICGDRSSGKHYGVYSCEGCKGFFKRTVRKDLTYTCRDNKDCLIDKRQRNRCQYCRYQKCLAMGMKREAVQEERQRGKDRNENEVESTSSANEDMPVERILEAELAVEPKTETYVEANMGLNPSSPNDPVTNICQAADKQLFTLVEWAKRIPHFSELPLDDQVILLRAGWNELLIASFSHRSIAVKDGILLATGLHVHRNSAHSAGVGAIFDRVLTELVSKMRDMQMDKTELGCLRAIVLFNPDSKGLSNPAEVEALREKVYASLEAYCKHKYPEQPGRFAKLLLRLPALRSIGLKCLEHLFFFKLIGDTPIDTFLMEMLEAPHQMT

For the compound `CCC(=C(c1ccc(O)cc1)c1ccc(OCCN(C)C)cc1)c1ccccc1`, the AC50 was 79 µM (active) in [1]; 63.6 µM (active) in experiment [2]; 69.4 µM (active) in [3]; 69.8 µM (active) in experiment [4]; 73.1 µM (active) in [5]; 63.6 µM (active) in experiment [6]. In addition, the AC50 was 81.2 µM (active) in experiment [7]; 84 µM (active) in experiment [8]; 82.6 µM (active) in experiment [9]; 76.1 µM (active) in experiment [10]; 80.8 µM (active) in experiment [11]; 46.5 µM (active) in the experiment on DIO1 (gene 1733). Further, the AC50 in [12] was 22.5 µM (active); in experiment [14], 26.2 µM (active). In addition, the result in experiment [13] was inactive.
Take `CC(=O)CC(C)(C)O`: the compound was called inactive in experiment [12], in experiment [13] and in experiment [14].
For the compound `Cc1oc(-c2ccccc2)nc1CCOc1ccc(C[C@H](Nc2ccccc2C(=O)c2ccccc2)C(=O)O)cc1`, the outcome in experiment [1], in [2], in experiment [3], in experiment [4], in [5] and in experiment [6] was inactive. In addition, the outcome in [7], in experiment [8], in [9], in experiment [10], in experiment [11] and in [12] was inactive. For the same compound, the outcome in experiment [13] and in experiment [14] was inactive. The AC50 with DIO1 (gene 1733) was 72.1 µM (active).
On to `COc1cc(CCC(=O)CC(=O)CCc2ccc(O)c(OC)c2)ccc1O`, for which the result in experiment [13] and in [14] was inactive.
On to `CC(C)(C)c1cc(C(C)(C)C)c(O)c(C(C)(C)C)c1`, for which, in experiment [15], the AC50 was 59.6 µM (active). Further, in experiment [16], the compound was classed as inactive.
For `CCCOc1sc(C(=O)N2CCC(c3cc(CN)ccc3F)CC2)c(C)c1Br`, the values for the AC50 in [12] and in experiment [14] were 7.93 µM (active) and 8.47 µM (active), respectively. Further, the outcome in [13] was inactive.
In the case of `CC(C)(C)c1ccc(O)c(C(C)(C)C)c1`, the AC50 with DIO1 (gene 1733) is 108 µM (active).
The same measure, in the same setting: next, `O=c1c(-c2ccc(O)cc2)coc2cc(O)ccc12`: 17.2 µM (active).
Regarding `Nc1cccc2c(N)cccc12`, the call in [12], in experiment [13], in [14] and in experiment [17] was inactive.
Turning to `CCCCCCCCCCCCc1ccccc1S(=O)(=O)O`, the AC50 is 96.3 µM (active) in the experiment with DIO1 (gene 1733), 90.7 µM (active) in [12] and 90.9 µM (active) in experiment [14]. The outcome in [13] was inactive.
On to `CC[C@H](c1ccc(O)cc1)[C@@H](CC)c1ccc(O)cc1`, for which the AC50 in experiment [12] is 50 µM (active); in experiment [14], 50 µM (active); in experiment [17], 20.8 µM (active). Besides, the outcome in [13] was inactive.
With `CN1CCN(c2ccccc2/C=C2\SCCN(c3ccc(Cl)c(Cl)c3)C2=O)CC1`, the result in experiment [17] was inactive.
